From PubChem BioAssay
LMP1 NFkB inh = inhibitors of Epstein-Barr LMP1-induced NF-kappaB reporter; LMP1-induced NF-kappaB luciferase reporter cells, luminescence; inhibition, % at 12.5 µM; actives 0.69% (n = 350,000); in the data active means inhibition above about 41%
LGR2 inh = blocks bursicon-induced cAMP signaling via Drosophila LGR2; inhibition, % at 9.99 µM; HEK293 LGR2, CRE-luciferase, bursicon-stimulated, 4 h; actives 0.35% (n = 380,000); AID 720647;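 active means drop in luminescence signal, shown as inhibition above about 50% in the replicate tests, limit read from the data, passing the limit was not always enough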;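 further: agonist challenge used bursicon conditioned medium at about half maximal strength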
HSF-1 act = increases HSF-1 driven luciferase reporter signal | AID 504408 | activation, % at 9 µM | NIH3T3-HGL HSF-1 luciferase reporter, MG132, 8 h; 100% = twice DMSO control signal | actives 1.7% (n = 300,000);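 active means mean replicate activation of at least 50% with a set share of replicates each reaching 50%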
HSF1 inhib = HSF1 inhibition. NIH3T3-HGL HSE-luciferase, MG132-induced, luminescence 8 h; stronger effect = lower value. actives 0.77% (n = 300,000). AID 2098. activity change, negative = inhibition, % at 7.5 µM (by protocol);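 active means more than half of replicate wells show activity change below -50%, luminescence cut by over half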;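 further: luciferase reports HSF-1 transcriptional activity via heat shock element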
TROY NFkB inh = blocks TROY-dependent signaling in reporter cells. AID 1347056. actives 0.98% (n = 360,000). inhibition, % at 10 µM. Q293 LMP1-TROYcd NF-kB luciferase reporter, 4 h;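 active means compounds whose plate-normalised and pattern-corrected inhibition of the luciferase reporter signal at the single screening dose is 50% or more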
TWEAK-Fn14 inh = TWEAK-Fn14 signaling inhibition; TWEAK-stimulated Fn14 reporter cells, luciferase luminescence, 8 h; actives 2% (n = 360,000); AID 1159606; inhibition, % at 10 µM; in the data active means inhibition above about 50%
A number is an active result; - = inactive; ? = inconclusive; . = no result shown. In the library only some 3.6% were active in any assay of this set; here they are far more common.

SMILES | LMP1 NFkB inh | LGR2 inh | HSF-1 act | HSF1 inhib | TROY NFkB inh | TWEAK-Fn14 inh
COc1ccccc1NC(=S)N=Nc1c(O)[nH]c2ccc(Br)cc12 | - | - | 86 | - | - | -
CNC[C@H]1Oc2ccc(NC(=O)Nc3ccc(F)cc3)cc2CC(=O)N([C@H](C)CO)C[C@@H]1C | . | - | . | . | . | .
C[C@H]1CN([C@@H](C)CO)C(=O)Cc2cc(N(C)C)ccc2O[C@@H]1CN(C)Cc1ccc(C(F)(F)F)cc1 | . | - | . | . | . | .
Cc1ccc(Cl)cc1S(=O)(=O)N1CCC(C(=O)NC2CCN(Cc3ccccc3)CC2)CC1 | - | - | - | - | - | 52
COc1ccc(CN2CCN(S(=O)(=O)c3ccccc3)CC2)cc1Br | - | . | - | -61 | - | -
CCCc1ccc(-c2cc(NC(=O)CSc3nnc(N)s3)n(-c3ccccc3)n2)cc1 | - | - | 61 | - | - | -
Cc1ccc(S(=O)(=O)Nc2ccc3c(c2)C(=O)N([C@@H](C)CO)C[C@@H](C)[C@H](CN(C)C)OCCCC[C@H](C)O3)cc1 | . | - | . | . | . | .
CCNc1ccc(Br)cc(C(=O)/C=C/c2ccccc2Cl)c1=O | 83.3 | . | - | - | - | -
CC1CCc2c(sc(NC(=O)c3cccs3)c2C(=O)O)C1 (configuration not stated) | - | - | - | - | - | -
CCc1nc2sc3ccccc3c(=O)c2c(=O)n1Cc1ccco1 | - | . | - | - | - | -
CC(C)(C)C(=O)COC(=O)c1c2c(nc3ccccc13)CCC2 | - | - | - | - | - | -
CC(C)(C)C(=O)Nc1nnc(CSCc2ccccc2F)s1 | - | . | - | - | - | 73
COCC(=O)Nc1ccc2c(c1)OC[C@H](C)N(C(=O)Cc1cccnc1)C[C@@H](C)[C@H](OC)CN(C)C2=O | . | - | . | . | . | .
C[C@H]1CN([C@@H](C)CO)C(=O)c2cc(Br)cnc2O[C@@H]1CN(C)C(=O)NC1CCCC1 | . | - | . | . | . | .
CCCCc1cc(=O)oc2c(CN(C)C)c(O)ccc12 | - | . | - | - | - | -
O=C(NCc1ccccc1)C1CCCC1 | . | . | - | -62.3 | . | .
O=C(O)[C@@H]1[C@H]2C[C@H]3c4[nH]c5ccccc5c4CCN3C[C@@H]2CC[C@@H]1O | 65 | - | . | . | - | -
COc1ccccc1/C=C/C(C)=O | - | - | - | - | - | -
CCOC(=O)N1CCN(C(=O)CN2C(=O)COc3ccc(S(=O)(=O)N4CCOCC4)cc32)CC1 | - | - | 58 | - | - | -
COc1ccc(S(=O)(=O)N(C)C[C@H]2OCCCC[C@H](C)Oc3ccc(NS(=O)(=O)c4cn(C)cn4)cc3C(=O)N([C@H](C)CO)C[C@H]2C)cc1 | . | - | . | . | . | .
C[C@H]1CN([C@@H](C)CO)C(=O)c2cccc(NC(=O)CCCCCC(=O)Nc3ccccc3N)c2O[C@@H]1CN(C)Cc1ccc(Oc2ccccc2)cc1 | . | - | . | . | . | .
Cc1ccc(-c2cc3c(N=O)c4ccccc4c-3n[nH]2)cc1 | 63.1 | 94.5 | - | ? | 88.1 | 102.9
CCCCC(=O)OCC(=O)c1[nH]c(C)c(C(=O)OCC)c1C | - | - | 76 | - | - | -
O=C(CN1CCOCC1)NCC[C@H]1CC[C@H](NS(=O)(=O)c2ccc(F)cc2)[C@H](CO)O1 | . | - | . | . | . | .
O=C(Nc1cccc(Cl)c1)N(CCN1CCOCC1)Cc1cccc(Cl)c1 | - | - | - | - | - | -
SMILES | LMP1 NFkB inh | LGR2 inh | HSF-1 act | HSF1 inhib | TROY NFkB inh | TWEAK-Fn14 inh
C[C@@H]1CN([C@@H](C)CO)C(=O)c2cccc(N(C)C)c2O[C@H]1CN(C)S(=O)(=O)c1ccccc1 | . | - | . | . | . | .
O=C(Nc1nc2ccccc2s1)c1ccc(N2CCCCC2)c([N+](=O)[O-])c1 | - | . | - | - | - | 81
COC(=O)N/N=C\c1c(C)nn(-c2ccccc2)c1Cl | - | - | - | - | - | -
CCN(CC)CCNCc1cc(Cl)ccc1OCc1ccccc1F | - | - | - | -61.4 | - | -
COc1cccc(N(C(=O)CCl)C(C(=O)NCCc2ccccc2)c2cccs2)c1 (configuration not stated) | - | - | - | -92 | - | 59
Cc1ccc2cc(/C=N/NC(=O)c3ccccc3O)c(Cl)nc2c1 | - | - | - | - | 64.9 | -
COc1ccc(O)c(C(=O)CC(=O)c2ccc(F)cc2)c1 | - | 74.6 | - | - | - | 84.7
Cc1sc(/C=C2\C(=O)ON=C2c2ccccc2)cc1Br | . | . | - | - | . | .
CC(O)c1nc2ccccc2n1Cc1nnc(-c2ccc(Cl)cc2)o1 (configuration not stated) | - | . | - | -56 | - | -
COc1ccc(C(=O)Nc2nnc(SCC(=O)NCc3ccco3)s2)c(OC)c1 | - | ? | - | - | - | 75
C[C@H](NC(=O)C[C@H]1C[C@@H]2c3cc(NS(C)(=O)=O)ccc3O[C@@H]2[C@H](CO)O1)c1ccccc1 | . | - | . | . | . | .
C/C=C/c1ccc2c(c1)O[C@@H](CN(C)C(=O)CC)[C@@H](C)CN([C@H](C)CO)S2(=O)=O | . | - | . | . | . | .
Cc1cc(=O)oc2c3c(cc(OCC(=O)N[C@@H](C)C(=O)O)c12)OC(C)(C)CC3 | - | - | - | - | - | 76
Cc1ccc(CNc2ccc(N3CCOCC3)cc2)s1 | - | . | - | - | 50 | -
COc1cccc(CNc2nc3cc(-c4ccsc4)sc3c(=O)n2C)c1OC | . | - | . | . | - | 82
CCCCn1cc(S(=O)(=O)c2ccccc2)c(=O)c2cc(C)ccc21 | - | - | - | -74 | - | -
Cc1ccnc(NC(=O)/C=C/c2ccccc2[N+](=O)[O-])c1 | . | - | ? | - | . | .
O=S(=O)(NC1c2cccc3cccc(c23)C1Sc1ncccn1)c1ccccc1 (configuration not stated) | 61 | - | - | - | 91 | 108
CN(C)c1ccc(/C=C/c2ccc3c4ccccc4ccc3[n+]2-c2ccccc2)cc1 | - | ? | . | . | 72 | 74
COc1ccccc1CNC(=O)C[C@@H]1CC[C@@H](NC(=O)CC2CC2)[C@H](CO)O1 | . | - | . | . | . | .
COc1cc(OC)c(NC(=O)CCCn2c(=O)oc3ccccc32)cc1Cl | - | - | - | - | - | -
CCCSc1nsc(NC(=O)C(c2ccccc2)c2ccccc2)n1 | - | . | - | - | 55 | -
CSc1ccccc1OCc1cc(C(=O)NC2CCOC(C)(C)C2)no1 (configuration not stated) | - | - | - | - | - | -
CCOC(=O)c1c(-c2ccc(C)o2)csc1NC(=O)COC(=O)c1ccc(NC(N)=O)cc1 | - | . | 74 | - | - | -
O=C(Nc1nnc(CCS(=O)(=O)c2ccc(Br)cc2)s1)c1ccc([N+](=O)[O-])cc1 | - | . | . | . | - | 51
CCOC(=O)c1c(C)oc2c1cc(O)c1ccccc12 | - | . | 58 | - | - | 74
CC(=O)Nc1ccc(C(=S)NCC2(N(C)C)CCCCC2)cc1 | - | - | - | - | - | -
